Assay [1] has as its target Paired box protein Pax-6 (Homo sapiens) (UniProt P26367). Briefly: ATG_Pax6_CIS: Attagene CIS-FACTORIAL HepG2 Assay for human Paired Box 6 (PAX6) (AID 2282956). The note with it: HepG2 CIS-FACTORIAL PAX6 reporter transcription, RNA readout; actives raise or lower the signal. An outline of the steps: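 Transient MRTU transfection of HepG2 → compound exposure 24 h → TriZol RNA, oligo(dT) RT → PCR, 6-FAM primer extension, HpaI cut → capillary electrophoresis; activity fitted both directions against DMSO.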

The nature of assay [2]: ATG_PXRE_CIS: Attagene CIS-FACTORIAL HepG2 Assay for human Pregnane X Receptor Element (PXRE) (AID 2282957). The note with it: HepG2 Attagene CIS-FACTORIAL PXRE reporter, mRNA; actives raise or lower the signal. An outline of the steps:
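Transfect HepG2 with MRTUs (cis promoter elements); dose chemical, incubate 24 h; isolate RNA, RT with oligo(dT), PCR, 6-FAM label, HpaI cut, CE. Gain/loss fit vs DMSO.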

Assay [3] is described as follows: ATG_RORE_CIS: Attagene CIS-FACTORIAL HepG2 Assay for human RAR-related Orphan Receptor Element (RORE) (AID 2282959). The note with it: HepG2 Attagene cis-factorial RORE reporter, mRNA; actives raise or lower the signal. An outline of the steps: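 Transfect HepG2 with MRTUs; treat 24 h; extract RNA; RT with oligo(dT); PCR with reporter-specific primers; 6-FAM primer extension; HpaI digest 2 h at 37 C; capillary electrophoresis. Fit vs DMSO, bidirectional.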

Assay [4] in a line: ATG_Sox_CIS: Attagene CIS-FACTORIAL HepG2 Assay for human SRY-box transcription factor (SOX) (AID 2282960). The conditions noted are these: HepG2 Attagene cis-factorial SOX reporter, mRNA; actives raise or lower the signal. In short, it runs like this:
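Fluorescence-labelled cDNA fragments from reporter transcripts, sized by CE, give the signal. Cells: HepG2, transiently transfected with cis-regulated reporter units. Exposure 24 h; DMSO negative control; bidirectional curve fitting.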

For assay [5], the target named is Transcription factor Sp1 (Homo sapiens) (UniProt P08047). The experiment in a line: ATG_Sp1_CIS: Attagene CIS-FACTORIAL HepG2 Assay for human Specificity Protein 1 (Sp1) (AID 2282961). The conditions noted are these: HepG2 Sp1 cis-reporter transcription, actives raise or lower the signal. In short, it runs like this: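 Chemicals are dosed onto HepG2 cells transfected with multiple cis-promoter reporter constructs, and after 24 h reporter RNA is reverse-transcribed, PCR-amplified and resolved by capillary electrophoresis for fluorescence quantitation; activity is scored up or down against DMSO.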

Assay [6] can be described thus: ATG_SREBP_CIS: Attagene CIS-FACTORIAL HepG2 Assay for human Sterol Regulatory Element Binding (SREBP) (AID 2282962). The conditions noted are these: HepG2 Attagene cis-factorial SREBP reporter, mRNA; actives raise or lower the signal. In short, it runs like this:
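Transfected HepG2 (cis-regulated reporter library, endogenous TFs) → compound 24 h → total RNA → oligo(dT) RT → reporter-specific PCR → FAM primer extension, HpaI cut → CE fluorescence. Fit bidirectional vs DMSO.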

Assay [7] deals with Signal transducer and activator of transcription 3 (Homo sapiens) (UniProt P40763). The experiment in a line: ATG_STAT3_CIS: Attagene CIS-FACTORIAL HepG2 Assay for human Signal Transducer and Activator of Transcription 3 (STAT3) (AID 2282963). The note with it: HepG2, Attagene cis-factorial STAT3 reporter transcription; actives raise or lower the signal. An outline of the steps: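 Values derive from bidirectional fits relative to DMSO of reporter mRNA levels, measured by RT-PCR with capillary electrophoresis, in HepG2 cells carrying transiently transfected cis-regulated reporter units and exposed 24 h.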

A short description of assay [8]: ATG_TA_CIS: Attagene CIS-FACTORIAL HepG2 Assay for human TA Basal Promoter (AID 2282964). The conditions noted are these: HepG2 Attagene CIS-factorial TA basal promoter reporter; actives raise or lower the signal. In short, it runs like this: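 Read-out: fluorescent reporter-transcript fragments resolved by capillary electrophoresis after RT-PCR and HpaI digestion. Source: HepG2 cells carrying transiently transfected multi-reporter cis constructs, treated 24 h. Endpoint fitted bidirectionally relative to DMSO.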

A short description of assay [9]: ATG_TCF_b_cat_CIS: Attagene CIS-FACTORIAL HepG2 Assay for human T-Cell-Factor with beta-catenin (TCF/b-cat) (AID 2282965). The note with it: HepG2 TCF/beta-catenin cis-reporter transcription, actives raise or lower the signal. An outline of the steps: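 HepG2, transient MRTU transfection, cis-element-driven reporters (endogenous TFs). 24 h compound exposure. Readout: reporter mRNA by RT-PCR + 6-FAM primer extension, HpaI digest, capillary electrophoresis. Gain/loss fit vs DMSO baseline.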

Assay [10] is described as follows: ATG_TAL_CIS: Attagene CIS-FACTORIAL HepG2 Assay for human TAL Basal Promoter (AID 2282966).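 Note: background control endpoint measuring basal TAL promoter reporter mRNA not a specific factor.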 The conditions noted are these: HepG2 Attagene cis-factorial TAL promoter reporter; actives raise or lower the signal. In short, it runs like this: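 Fluorescence of labelled reporter cDNA fragments, resolved by capillary electrophoresis, gave the readout. Human HepG2 liver cells carried transiently transfected cis-element reporter units and were treated for 24 hours; activity was fitted bidirectionally against DMSO.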

Assay [11] is described as follows: ATG_TGFb_CIS: Attagene CIS-FACTORIAL HepG2 Assay for human Transforming Growth Factor (TGF) (AID 2282967). The note with it: HepG2 Attagene CIS TGFb reporter, mRNA transcription; actives raise or lower the signal. In short, it runs like this: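 Transient MRTU transfection of HepG2 (FuGene 6). Dose 24 h. TriZol RNA, oligo(dT) RT, PCR, 6-FAM primer extension, HpaI cut, CE. Bidirectional fit, DMSO = baseline.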

In assay [12] the target is Estrogen receptor (Homo sapiens) (UniProt P03372). The experiment in a line: ATG_ERa_TRANS: Attagene TRANS-FACTORIAL HepG2 Assay for human Estrogen Receptor alpha (ERa) (AID 2282970; active = hit-call score of the fitted dose curve at least 0.9, where 1 is the maximum). The conditions noted are these: HepG2 Attagene TRANS ERa GAL4 reporter, mRNA. An outline of the steps: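 Human liver HepG2, transient transfection of multiple GAL4-UAS reporter units; TRANS format (exogenous NR-Gal4 chimera). 24 h dosing. Readout: reporter mRNA, RT-PCR, 6-FAM primer extension, HpaI digest, capillary electrophoresis. Positive direction vs DMSO.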

Assay [13] concerns the target X-box-binding protein 1 (Homo sapiens) (UniProt P17861). Briefly: ATG_Xbp1_CIS: Attagene CIS-FACTORIAL HepG2 Assay for human X-box Binding Protein 1 (XBP1) (AID 2282972). The conditions noted are these: HepG2 XBP1 cis-element reporter, Attagene multiplex; actives raise or lower the signal. An outline of the steps: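 HepG2, transient MRTU transfection (cis-promoter driven), 24 h compound exposure. Total RNA → oligo(dT) RT → PCR → 6-FAM labeling → HpaI cut → CE. Bidirectional fit vs DMSO.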

Assay [14] can be described thus: ATG_GAL4_TRANS: Attagene TRANS-FACTORIAL HepG2 Assay for GAL4 (Internal Marker) (AID 2282976; active = hit-call score of the fitted dose curve at least 0.9, where 1 is the maximum). The conditions noted are these: HepG2 Attagene TRANS GAL4 internal marker reporter. In short, it runs like this: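 First, HepG2 cells were transfected with reporter units under GAL4-UAS control. Next, they were treated with chemical for 24 h. Finally, RNA was reverse-transcribed, PCR-amplified, FAM-labelled and resolved by capillary electrophoresis, with induction scored against DMSO.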

Assay [15] in a line: ATG_PPRE_CIS: Attagene CIS-FACTORIAL HepG2 Assay for human Peroxisome Proliferator-activated Response Element (PPRE) (AID 2282958). The conditions noted are these: HepG2 PPRE cis-element reporter, Attagene transcription factor profiling; actives raise or lower the signal. In short, it runs like this: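 DMSO served as negative control and baseline for bidirectional curve fitting. Signal came from PPRE-regulated reporter mRNA in HepG2 cells, measured 24 h post-dosing by RT-PCR, 6-FAM primer extension and capillary electrophoresis.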

Assay [16] is described as follows: ATG_VDRE_CIS: Attagene CIS-FACTORIAL HepG2 Assay for human Vitamin D Receptor Element (VDRE) (AID 2282968). The conditions noted are these: HepG2 VDRE cis-reporter transcription, actives raise or lower the signal. In short, it runs like this: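 Cell-based multiplexed reporter format in human liver HepG2 cells, 24 h post-dose. Fluorescence from capillary electrophoresis of reporter cDNA gives the signal, with DMSO as negative control and baseline.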

Assay [17] concerns the target Nuclear receptor subfamily 1 group I member 3 (Homo sapiens) (UniProt Q14994). Briefly: ATG_CAR_TRANS: Attagene TRANS-FACTORIAL HepG2 Assay for human Constitutive Androstane Receptor (CAR) (AID 2282969; active = hit-call score of the fitted dose curve at least 0.9, where 1 is the maximum;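 note: activators raise reporter mRNA above DMSO so AC50 marks induction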). The conditions noted are these: HepG2 Attagene TRANS-FACTORIAL CAR reporter. An outline of the steps:
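HepG2 cells transiently transfected with GAL4-UAS reporter units; TRANS format reads activity of exogenous chimeric NR-Gal4 protein. After 24 h dosing, reporter mRNA quantified by RT-PCR, 6-FAM labelling and capillary electrophoresis; gain of signal fitted against DMSO.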

The target in assay [18] is Steroid hormone receptor ERR1 (Homo sapiens) (UniProt P11474). Briefly: ATG_ERRa_TRANS: Attagene TRANS-FACTORIAL HepG2 Assay for human Estrogen-Related Receptor alpha (ERRa) (AID 2282971; active = hit-call score of the fitted dose curve at least 0.9, where 1 is the maximum). The note with it: HepG2 Attagene TRANS reporter, ERRa transactivation. In short, it runs like this: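 Reporter transcript induction was quantified by RT-PCR and capillary electrophoresis of FAM-labelled, HpaI-cut products after 24 h treatment of HepG2 cells carrying transiently transfected GAL4-UAS reporter units and an exogenous ERRa-Gal4 fusion; activity scored as increase over DMSO.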

The target in assay [19] is Estrogen-related receptor gamma (Homo sapiens) (UniProt P62508). The experiment in a line: ATG_ERRg_TRANS: Attagene TRANS-FACTORIAL HepG2 Assay for human Estrogen-Related Receptor gamma (ERRg) (AID 2282977; active = hit-call score of the fitted dose curve at least 0.9, where 1 is the maximum;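 note: hits increase reporter signal over DMSO so potencies reflect activators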). The note with it: HepG2 Attagene TRANS reporter, ERRg transactivation. In short, it runs like this: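 HepG2 cells transiently transfected with multiplexed GAL4-UAS reporter units and chimeric NR-Gal4 constructs were exposed to test chemicals for 24 h. Reporter mRNA was measured by RT-PCR, 6-FAM primer extension, HpaI digestion and capillary electrophoresis; gain-of-signal versus DMSO.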

Assay [20] is described as follows: ATG_M_19_TRANS: Attagene TRANS-FACTORIAL HepG2 Assay for M19 Transcription Factor (Internal Marker) (AID 2282974; active = hit-call score of the fitted dose curve at least 0.9, where 1 is the maximum). The note with it: HepG2 Attagene TRANS-FACTORIAL M19 internal marker reporter. In short, it runs like this:
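Multiplexed TRANS format: HepG2 liver cells bearing transient GAL4-UAS reporter units, chemical treatment 24 h, reporter transcripts quantified by RT-PCR plus capillary electrophoresis. DMSO defines baseline.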

SMILES strings stand for the structures. Results filed as inconclusive are left out. The source made the active and inactive calls. Rule for the calls, unless noted: active = hit-call score of the fitted dose curve at least 0.9, where 1 is the maximum; inactive = score below 0.9.

Paired box protein Pax-6 (Homo sapiens), sequence (P26367 whole entry, looked up): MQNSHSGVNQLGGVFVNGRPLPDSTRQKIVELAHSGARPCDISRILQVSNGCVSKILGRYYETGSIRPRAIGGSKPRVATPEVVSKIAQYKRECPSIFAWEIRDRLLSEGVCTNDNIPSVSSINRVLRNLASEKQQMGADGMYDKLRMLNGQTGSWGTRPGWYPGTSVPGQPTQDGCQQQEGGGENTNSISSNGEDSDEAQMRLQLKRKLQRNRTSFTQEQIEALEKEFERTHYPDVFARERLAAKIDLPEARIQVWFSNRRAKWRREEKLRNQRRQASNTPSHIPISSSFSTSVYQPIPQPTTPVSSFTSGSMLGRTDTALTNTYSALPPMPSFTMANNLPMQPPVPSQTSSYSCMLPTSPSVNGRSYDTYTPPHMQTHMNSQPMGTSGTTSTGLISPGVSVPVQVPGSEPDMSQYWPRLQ
Signal transducer and activator of transcription 3 (Homo sapiens), sequence (P40763 whole entry, looked up): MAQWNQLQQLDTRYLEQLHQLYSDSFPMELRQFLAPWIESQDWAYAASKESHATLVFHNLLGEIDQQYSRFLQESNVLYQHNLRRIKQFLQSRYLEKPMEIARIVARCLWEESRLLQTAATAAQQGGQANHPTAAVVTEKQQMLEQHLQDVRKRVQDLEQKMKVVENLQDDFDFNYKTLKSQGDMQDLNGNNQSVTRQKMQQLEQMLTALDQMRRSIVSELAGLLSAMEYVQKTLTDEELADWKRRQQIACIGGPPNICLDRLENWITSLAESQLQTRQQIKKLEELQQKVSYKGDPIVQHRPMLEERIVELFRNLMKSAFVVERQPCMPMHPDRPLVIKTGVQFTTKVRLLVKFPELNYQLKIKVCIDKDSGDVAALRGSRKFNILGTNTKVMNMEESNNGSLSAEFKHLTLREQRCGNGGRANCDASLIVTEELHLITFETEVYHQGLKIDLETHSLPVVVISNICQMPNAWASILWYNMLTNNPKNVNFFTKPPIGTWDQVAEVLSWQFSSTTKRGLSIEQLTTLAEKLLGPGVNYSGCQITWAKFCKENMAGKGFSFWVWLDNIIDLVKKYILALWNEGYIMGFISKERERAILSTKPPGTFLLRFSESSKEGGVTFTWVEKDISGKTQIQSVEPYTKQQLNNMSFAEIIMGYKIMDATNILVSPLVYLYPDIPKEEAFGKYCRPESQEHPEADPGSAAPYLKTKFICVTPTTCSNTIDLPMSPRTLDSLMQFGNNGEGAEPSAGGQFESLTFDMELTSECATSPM
Transcription factor Sp1 (Homo sapiens), sequence (P08047 whole entry, looked up): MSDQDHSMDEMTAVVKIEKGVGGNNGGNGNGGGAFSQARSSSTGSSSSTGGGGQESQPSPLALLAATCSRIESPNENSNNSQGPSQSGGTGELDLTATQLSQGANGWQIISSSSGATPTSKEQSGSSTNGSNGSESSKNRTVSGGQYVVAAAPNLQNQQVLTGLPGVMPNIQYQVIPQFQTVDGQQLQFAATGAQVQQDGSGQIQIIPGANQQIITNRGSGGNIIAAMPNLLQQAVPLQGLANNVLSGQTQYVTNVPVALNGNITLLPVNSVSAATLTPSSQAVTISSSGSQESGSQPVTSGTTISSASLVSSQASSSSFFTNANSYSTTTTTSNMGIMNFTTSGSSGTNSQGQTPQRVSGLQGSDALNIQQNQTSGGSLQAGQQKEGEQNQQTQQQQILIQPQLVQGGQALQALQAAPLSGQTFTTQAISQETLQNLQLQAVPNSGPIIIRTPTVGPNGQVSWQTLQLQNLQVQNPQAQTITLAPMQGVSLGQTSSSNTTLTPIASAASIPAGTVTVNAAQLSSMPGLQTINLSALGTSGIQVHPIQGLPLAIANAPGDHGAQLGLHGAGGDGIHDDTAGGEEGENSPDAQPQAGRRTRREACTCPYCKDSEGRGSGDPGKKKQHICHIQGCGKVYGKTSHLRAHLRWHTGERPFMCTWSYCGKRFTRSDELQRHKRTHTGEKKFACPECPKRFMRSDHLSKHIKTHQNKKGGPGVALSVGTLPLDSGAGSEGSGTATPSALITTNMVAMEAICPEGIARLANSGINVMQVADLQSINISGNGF
X-box-binding protein 1 (Homo sapiens), sequence (P17861 whole entry, looked up): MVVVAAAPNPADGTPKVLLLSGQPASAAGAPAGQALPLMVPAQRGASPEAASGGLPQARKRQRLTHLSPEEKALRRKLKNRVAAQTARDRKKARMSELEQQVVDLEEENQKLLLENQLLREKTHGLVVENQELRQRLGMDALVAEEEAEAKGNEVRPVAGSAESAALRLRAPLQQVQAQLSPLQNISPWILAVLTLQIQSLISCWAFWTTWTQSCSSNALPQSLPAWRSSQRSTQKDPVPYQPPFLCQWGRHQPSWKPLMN
Estrogen receptor (Homo sapiens), sequence (P03372 whole entry, looked up, the tested form may be a part): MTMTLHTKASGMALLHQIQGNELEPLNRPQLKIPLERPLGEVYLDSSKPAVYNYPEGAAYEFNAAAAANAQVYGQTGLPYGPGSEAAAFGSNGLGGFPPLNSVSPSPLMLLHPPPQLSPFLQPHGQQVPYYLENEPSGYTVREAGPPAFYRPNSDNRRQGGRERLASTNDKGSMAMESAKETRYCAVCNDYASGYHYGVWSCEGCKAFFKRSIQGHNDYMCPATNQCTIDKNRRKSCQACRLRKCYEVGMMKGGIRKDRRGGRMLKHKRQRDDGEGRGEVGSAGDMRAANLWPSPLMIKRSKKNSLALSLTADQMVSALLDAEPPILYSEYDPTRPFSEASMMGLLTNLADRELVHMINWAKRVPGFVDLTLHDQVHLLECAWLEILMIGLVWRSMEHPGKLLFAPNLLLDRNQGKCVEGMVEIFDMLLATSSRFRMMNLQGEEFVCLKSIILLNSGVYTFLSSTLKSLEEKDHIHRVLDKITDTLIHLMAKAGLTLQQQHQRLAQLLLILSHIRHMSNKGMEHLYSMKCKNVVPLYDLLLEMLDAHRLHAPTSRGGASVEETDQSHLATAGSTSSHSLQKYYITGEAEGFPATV
Estrogen-related receptor gamma (Homo sapiens), sequence (P62508 whole entry, looked up, the tested form may be a part): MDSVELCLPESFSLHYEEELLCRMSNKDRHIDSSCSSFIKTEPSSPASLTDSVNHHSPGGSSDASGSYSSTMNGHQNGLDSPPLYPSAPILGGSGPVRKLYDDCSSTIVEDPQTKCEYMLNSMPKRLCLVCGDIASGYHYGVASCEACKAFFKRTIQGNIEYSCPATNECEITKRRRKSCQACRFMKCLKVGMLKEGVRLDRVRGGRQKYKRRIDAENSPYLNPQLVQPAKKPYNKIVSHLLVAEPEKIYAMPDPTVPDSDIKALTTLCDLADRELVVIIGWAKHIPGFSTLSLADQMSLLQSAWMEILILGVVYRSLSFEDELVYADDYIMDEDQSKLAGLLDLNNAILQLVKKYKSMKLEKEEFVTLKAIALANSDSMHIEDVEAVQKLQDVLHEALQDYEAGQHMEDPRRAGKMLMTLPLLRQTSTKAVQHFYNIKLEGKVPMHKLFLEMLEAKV
Steroid hormone receptor ERR1 (Homo sapiens), sequence (P11474 whole entry, looked up, the tested form may be a part): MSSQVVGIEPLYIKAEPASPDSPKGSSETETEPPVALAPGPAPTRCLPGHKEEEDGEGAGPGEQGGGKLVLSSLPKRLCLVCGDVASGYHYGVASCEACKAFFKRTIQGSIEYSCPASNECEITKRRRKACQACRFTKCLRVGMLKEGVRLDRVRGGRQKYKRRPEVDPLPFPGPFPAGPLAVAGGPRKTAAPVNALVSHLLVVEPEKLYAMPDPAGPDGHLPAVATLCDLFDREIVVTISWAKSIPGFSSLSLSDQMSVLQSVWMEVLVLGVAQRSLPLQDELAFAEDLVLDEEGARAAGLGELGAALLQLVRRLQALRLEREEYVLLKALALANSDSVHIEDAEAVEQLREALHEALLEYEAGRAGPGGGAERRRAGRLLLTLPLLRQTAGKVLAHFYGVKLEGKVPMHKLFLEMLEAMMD
Nuclear receptor subfamily 1 group I member 3 (Homo sapiens), sequence (Q14994 whole entry, looked up, the tested form may be a part): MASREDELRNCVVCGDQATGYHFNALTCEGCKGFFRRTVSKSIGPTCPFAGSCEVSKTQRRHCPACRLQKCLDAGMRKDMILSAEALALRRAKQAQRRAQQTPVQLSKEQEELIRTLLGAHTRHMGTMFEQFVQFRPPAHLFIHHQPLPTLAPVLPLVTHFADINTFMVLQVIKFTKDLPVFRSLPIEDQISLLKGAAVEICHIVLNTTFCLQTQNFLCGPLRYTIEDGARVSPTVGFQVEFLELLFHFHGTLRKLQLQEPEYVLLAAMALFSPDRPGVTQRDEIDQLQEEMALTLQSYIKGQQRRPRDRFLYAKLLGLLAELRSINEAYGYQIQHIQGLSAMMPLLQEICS

`NC(=O)OCC(COC(N)=O)c1ccccc1`: the call in assay [1], in assay [2], in assay [3], in assay [4], in [5] and in assay [6] was inactive. Moreover, the call in [7], in assay [8], in [9], in assay [10], in assay [11] and in [12] was inactive. The result in assay [13] and in assay [14] was inactive.
On to `CCOC(=O)NNc1nncc2ccccc12`, for which the outcome in assay [1], in [2], in assay [15], in assay [4], in assay [5] and in assay [6] was inactive. Moreover, the outcome in [7], in assay [8], in assay [9], in assay [10], in [11] and in assay [16] was inactive. In addition, the compound was called inactive in assay [14].
By AC50 is commonly meant the concentration at which the activity in the assay is half-maximal. For the compound `O=C(Cl)c1cc(C(=O)Cl)cc(C(=O)Cl)c1`, the call in assay [1], in assay [4], in assay [5], in [6], in assay [7] and in assay [8] was inactive. Besides, the compound was classed as inactive in assay [9] and in assay [13]. Besides, the AC50 was 47.6 µM (active) in [2], 100 µM (active) in [15], 132 µM (active) in assay [11] and 46 µM (active) in assay [16].
Consider `C=CC(=O)OCCC(=O)O`, for which the compound was classed as inactive in assay [1], in [2], in assay [3], in assay [4], in assay [5] and in assay [6]. Also, the call in assay [7], in [8], in assay [9], in assay [10], in assay [11] and in assay [16] was inactive. The call in assay [17], in assay [18], in assay [14] and in assay [19] was inactive.
Take `CC(C)CCCCCOC(=O)CCS`: the call in assay [1], in [15], in assay [4], in assay [5], in assay [6] and in [7] was inactive. Also, the result in [8], in assay [9], in [10], in [16], in [12] and in assay [13] was inactive. Also, the result in assay [20] was inactive. In addition, in assay [2], the half-maximal activity concentration (AC50) was 6.6 µM (active).

Values taken from PubChem BioAssay (EPA / NIEHS).
